Laboratory results reported in PubChem BioAssay AID1159580 (chemical genetic matrix, 2015).
About 2,000 (36%) of roughly 5,500 compounds were called active. Roughly 18% stayed inconclusive and do not appear here. The list shows a part of the results. Unmarked numbers belong to inactive results. Rule as the data show it: active = normalized growth mostly below about 0.91 (no sharp cut-off); inconclusive = no clear call, values can overlap the other calls; inactive = mostly above about 0.92.

Experiment: chemical genetic growth profiling, strain panel (AID 1159580);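 also: tested at 20 µM; growth read once vehicle control cultures reached saturation at 30 °C; 1 = growth at the plate median or of vehicle wells; lower values mean less growth of the strain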
Conditions: growth OD

Q: With COc1cc(O)c2c(=O)c(O)c(-c3ccc(O)c(O)c3)oc2c1 as the compound, how does the normalized growth (S. cerevisiae deletion strains, locus YJR075W, strain HOC1, active compounds read low) read?
A: The normalized growth was 0.987.

Q: What about the normalized growth (S. cerevisiae deletion strains, locus YKL009W, strain mrt4, active compounds read low) of the same compound?
A: The normalized growth was 1.02.

Q: What about the normalized growth (S. cerevisiae deletion strains, locus YKL068W, active compounds read low) of the same compound?
A: The normalized growth was 1.

Q: And the normalized growth (S. cerevisiae deletion strains, locus YKL085W, strain MDH1 (second series), active compounds read low)?
A: Its normalized growth is 0.994.

Q: And the normalized growth (S. cerevisiae deletion strains, locus YKL085W, strain MDH1, active compounds read low)?
A: Its normalized growth is 0.994.

Q: What about the normalized growth (S. cerevisiae deletion strains, locus YKL160W, strain elf1, active compounds read low) of the same compound?
A: Its normalized growth is 0.84 (active).

Q: And the normalized growth (S. cerevisiae deletion strains, locus YKL190W, strain CNB1, active compounds read low)?
A: The normalized growth was 0.997.

Q: What about the normalized growth (S. cerevisiae deletion strains, locus YKR001C, strain vps1, active compounds read low) of the same compound?
A: The normalized growth was 0.996.

Q: What about the normalized growth (S. cerevisiae deletion strains, locus YKR026C, strain gcn3, active compounds read low) of the same compound?
A: The normalized growth was 0.945.

Q: And the normalized growth (S. cerevisiae deletion strains, locus YKR091W, strain srl3, active compounds read low)?
A: The normalized growth was 0.961.

Q: What about the normalized growth (S. cerevisiae deletion strains, locus YLL001W, strain dnm1, active compounds read low) of the same compound?
A: Its normalized growth is 0.782 (active).

Q: And the normalized growth (S. cerevisiae deletion strains, locus YLL026W, active compounds read low)?
A: Its normalized growth is 0.934.

Q: And the normalized growth (S. cerevisiae deletion strains, locus YLL041C, strain sdh2, active compounds read low)?
A: The normalized growth was 0.928.

Q: What about the normalized growth (S. cerevisiae deletion strains, locus YLR027C, strain aat2, active compounds read low) of the same compound?
A: The normalized growth was 0.843 (active).

Q: What about the normalized growth (S. cerevisiae deletion strains, locus YLR039C, strain RIC1, active compounds read low) of the same compound?
A: The normalized growth was 0.785.

Q: And the normalized growth (S. cerevisiae deletion strains, locus YLR058C, strain SHM2, active compounds read low)?
A: Its normalized growth is 0.827 (active).

Q: What about the normalized growth (S. cerevisiae deletion strains, locus YLR102C, strain apc9, active compounds read low) of the same compound?
A: Its normalized growth is 1.02.

Q: And the normalized growth (S. cerevisiae deletion strains, locus YLR221C, strain rsa3, active compounds read low)?
A: The normalized growth was 0.779 (active).

Q: What about the normalized growth (S. cerevisiae deletion strains, locus YLR258W, strain gsy2, active compounds read low) of the same compound?
A: Its normalized growth is 0.854 (active).

Q: And the normalized growth (S. cerevisiae deletion strains, locus YLR262C, strain YPT6 (second series), active compounds read low)?
A: The normalized growth was 0.565 (active).

Q: And the normalized growth (S. cerevisiae deletion strains, locus YLR262C, strain YPT6, active compounds read low)?
A: Its normalized growth is 0.91.

Q: What about the normalized growth (S. cerevisiae deletion strains, locus YLR268W, strain sec22, active compounds read low) of the same compound?
A: The normalized growth was 0.968.

Q: What about the normalized growth (S. cerevisiae deletion strains, locus YLR320W, strain mms22, active compounds read low) of the same compound?
A: Its normalized growth is 0.758 (active).

Q: And the normalized growth (S. cerevisiae deletion strains, locus YLR330W, strain CHS5, active compounds read low)?
A: Its normalized growth is 0.99.

Q: What about the normalized growth (S. cerevisiae deletion strains, locus YLR342W, strain FKS1 (second series), active compounds read low) of the same compound?
A: The normalized growth was 0.898.

Q: And the normalized growth (S. cerevisiae deletion strains, locus YLR342W, strain FKS1, active compounds read low)?
A: The normalized growth was 0.643 (active).

Q: What about the normalized growth (S. cerevisiae deletion strains, locus YLR357W, strain rsc2, active compounds read low) of the same compound?
A: The normalized growth was 0.678 (active).

Q: What about the normalized growth (S. cerevisiae deletion strains, locus YLR370C, strain arc18, active compounds read low) of the same compound?
A: Its normalized growth is 0.813 (active).

Q: What about the normalized growth (S. cerevisiae deletion strains, locus YLR371W, strain rom2, active compounds read low) of the same compound?
A: Its normalized growth is 0.962.

Q: What about the normalized growth (S. cerevisiae deletion strains, locus YLR384C, strain iki3, active compounds read low) of the same compound?
A: The normalized growth was 0.936.

Q: And the normalized growth (S. cerevisiae deletion strains, locus YLR418C, strain cdc73, active compounds read low)?
A: The normalized growth was 0.957.

Q: What about the normalized growth (S. cerevisiae deletion strains, locus YML016C, strain PPZ1, active compounds read low) of the same compound?
A: Its normalized growth is 0.915 (active).

Q: What about the normalized growth (S. cerevisiae deletion strains, locus YML032C, strain rad52, active compounds read low) of the same compound?
A: Its normalized growth is 1.02.

Q: And the normalized growth (S. cerevisiae deletion strains, locus YML120C, strain ndi1, active compounds read low)?
A: The normalized growth was 0.879 (active).

Q: And the normalized growth (S. cerevisiae deletion strains, locus YML124C, strain tub3, active compounds read low)?
A: Its normalized growth is 1.02.

Q: What about the normalized growth (S. cerevisiae deletion strains, locus YMR058W, strain fet3, active compounds read low) of the same compound?
A: Its normalized growth is 0.247 (active).

Q: What about the normalized growth (S. cerevisiae deletion strains, locus YMR078C, strain ctf18, active compounds read low) of the same compound?
A: The normalized growth was 1.02.

Q: And the normalized growth (S. cerevisiae deletion strains, locus YMR125W, strain sto1, active compounds read low)?
A: The normalized growth was 1.

Q: And the normalized growth (S. cerevisiae deletion strains, locus YMR129W, active compounds read low)?
A: Its normalized growth is 0.927.

Q: What about the normalized growth (S. cerevisiae deletion strains, locus YMR205C, strain PFK2, active compounds read low) of the same compound?
A: The normalized growth was 0.658 (active).

Q: And the normalized growth (S. cerevisiae deletion strains, locus YMR223W, strain ubp8, active compounds read low)?
A: Its normalized growth is 1.

Q: What about the normalized growth (S. cerevisiae deletion strains, locus YMR231W, strain pep5, active compounds read low) of the same compound?
A: The normalized growth was 0.874 (active).

Q: And the normalized growth (S. cerevisiae deletion strains, locus YMR307W, strain GAS1, active compounds read low)?
A: The normalized growth was 0.768.

Q: What about the normalized growth (S. cerevisiae deletion strains, locus YNL067W, strain RPL9B, active compounds read low) of the same compound?
A: Its normalized growth is 0.953.

Q: And the normalized growth (S. cerevisiae deletion strains, locus YNL071W, strain lat1, active compounds read low)?
A: The normalized growth was 0.919.

Q: What about the normalized growth (S. cerevisiae deletion strains, locus YNL128W, strain TEP1, active compounds read low) of the same compound?
A: The normalized growth was 0.935.

Q: And the normalized growth (S. cerevisiae deletion strains, locus YNL209W, strain ssb2, active compounds read low)?
A: The normalized growth was 0.452 (active).

Q: What about the normalized growth (S. cerevisiae deletion strains, locus YNL233W, strain BNI4, active compounds read low) of the same compound?
A: Its normalized growth is 0.894.

Q: What about the normalized growth (S. cerevisiae deletion strains, locus YNL248C, strain rpa49, active compounds read low) of the same compound?
A: Its normalized growth is 0.889.

Q: And the normalized growth (S. cerevisiae deletion strains, locus YNL250W, strain rad50, active compounds read low)?
A: The normalized growth was 0.986.

Q: What about the normalized growth (S. cerevisiae deletion strains, locus YNL271C, strain bni1, active compounds read low) of the same compound?
A: Its normalized growth is 0.998.

Q: What about the normalized growth (S. cerevisiae deletion strains, locus YNL298W, strain CLA4, active compounds read low) of the same compound?
A: The normalized growth was 1.01.

Q: What about the normalized growth (S. cerevisiae deletion strains, locus YNL307C, strain MCK1, active compounds read low) of the same compound?
A: Its normalized growth is 1.02.

Q: What about the normalized growth (S. cerevisiae deletion strains, locus YNL322C, strain KRE1 (second series), active compounds read low) of the same compound?
A: Its normalized growth is 0.967.

Q: And the normalized growth (S. cerevisiae deletion strains, locus YNL322C, strain KRE1, active compounds read low)?
A: The normalized growth was 0.952.

Q: What about the normalized growth (S. cerevisiae deletion strains, locus YNR049C, strain mso1, active compounds read low) of the same compound?
A: The normalized growth was 0.947.

Q: And the normalized growth (S. cerevisiae deletion strains, locus YNR052C, strain pop2, active compounds read low)?
A: The normalized growth was 0.991.

Q: What about the normalized growth (S. cerevisiae deletion strains, locus YOL006C, strain TOP1, active compounds read low) of the same compound?
A: The normalized growth was 0.624.

Q: What about the normalized growth (S. cerevisiae deletion strains, locus YOL012C, strain htz1) of the same compound?
A: The normalized growth was 0.669.

Q: And the normalized growth (S. cerevisiae deletion strains, locus YOL147C, strain pex11, active compounds read low)?
A: The normalized growth was 1.01.

Q: What about the normalized growth (S. cerevisiae deletion strains, locus YOR001W, strain rrp6, active compounds read low) of the same compound?
A: Its normalized growth is 0.845 (active).

Q: What about the normalized growth (S. cerevisiae deletion strains, locus YOR061W, strain CKA2, active compounds read low) of the same compound?
A: Its normalized growth is 0.934.

Q: And the normalized growth (S. cerevisiae deletion strains, locus YOR069W, strain VPS5, active compounds read low)?
A: Its normalized growth is 0.966.

Q: And the normalized growth (S. cerevisiae deletion strains, locus YOR070C, strain gyp1, active compounds read low)?
A: The normalized growth was 0.878 (active).

Q: What about the normalized growth (S. cerevisiae deletion strains, locus YOR080W, strain dia2, active compounds read low) of the same compound?
A: The normalized growth was 0.813 (active).

Q: What about the normalized growth (S. cerevisiae deletion strains, locus YOR083W, strain WHI5, active compounds read low) of the same compound?
A: Its normalized growth is 0.749 (active).

Q: And the normalized growth (S. cerevisiae deletion strains, locus YOR106W, strain vam3, active compounds read low)?
A: Its normalized growth is 0.407 (active).

Q: What about the normalized growth (S. cerevisiae deletion strains, locus YOR136W, strain idh2, active compounds read low) of the same compound?
A: Its normalized growth is 1.01.

Q: And the normalized growth (S. cerevisiae deletion strains, locus YOR144C, strain elg1, active compounds read low)?
A: The normalized growth was 1.02.

Q: And the normalized growth (S. cerevisiae deletion strains, locus YOR184W, strain ser1, active compounds read low)?
A: Its normalized growth is 0.993.

Q: What about the normalized growth (S. cerevisiae deletion strains, locus YOR265W, strain rbl2, active compounds read low) of the same compound?
A: The normalized growth was 0.883 (active).

Q: And the normalized growth (S. cerevisiae deletion strains, locus YOR270C, strain vph1, active compounds read low)?
A: The normalized growth was 0.484 (active).

Q: And the normalized growth (S. cerevisiae deletion strains, locus YOR290C, strain snf2, active compounds read low)?
A: The normalized growth was 0.701 (active).

Q: And the normalized growth (S. cerevisiae deletion strains, locus YOR316C, strain cot1, active compounds read low)?
A: The normalized growth was 1.05.

Q: And the normalized growth (S. cerevisiae deletion strains, locus YPL051W, strain arl3, active compounds read low)?
A: The normalized growth was 0.521 (active).

Q: What about the normalized growth (S. cerevisiae deletion strains, locus YPL078C, strain atp4, active compounds read low) of the same compound?
A: The normalized growth was 0.796 (active).

Q: And the normalized growth (S. cerevisiae deletion strains, locus YPL106C, strain sse1, active compounds read low)?
A: Its normalized growth is 0.77 (active).

Q: And the normalized growth (S. cerevisiae deletion strains, locus YPL240C, strain hsp82, active compounds read low)?
A: Its normalized growth is 0.83 (active).

Q: And the normalized growth (S. cerevisiae deletion strains, locus YPL241C, strain CIN2, active compounds read low)?
A: The normalized growth was 0.989.

Q: And the normalized growth (S. cerevisiae deletion strains, locus YPR119W, strain clb2, active compounds read low)?
A: Its normalized growth is 1.03.

Q: What about the normalized growth (S. cerevisiae deletion strains, locus YPR141C, strain kar3, active compounds read low) of the same compound?
A: The normalized growth was 0.997.

Q: And the normalized growth (S. cerevisiae deletion strains, locus YPR163C, strain tif3, active compounds read low)?
A: The normalized growth was 1.01.

Q: What about the normalized growth (S. cerevisiae deletion strains, locus YPR167C, strain met16, active compounds read low) of the same compound?
A: Its normalized growth is 1.

Q: What about the normalized growth (S. cerevisiae deletion strains, strain wtn01, active compounds read low) of the same compound?
A: Its normalized growth is 0.996.

Q: And the normalized growth (S. cerevisiae strains, strain wild type, active compounds read low)?
A: The normalized growth was 0.929.
